This is an account of results in PubChem BioAssay (NCATS).

Structures are written as SMILES. Where “and” joins values, the source holds several entries; their conditions need not be identical. Equal entries are not always repeated. Results filed as inconclusive are left out. A number with no mark means an inactive call. Calls of active or inactive are those of the source. Unless noted, the call rests on the fitted dose curve; in most records, active means well fitted curve in the direction sought with a large enough effect; inconclusive means small, poorly fitted or top-dose-only effect, or another doubt; inactive means no such curve, though single readings can be large; an effect the other way counts as inactive or inconclusive.

The target in experiment [1] is Voltage-gated inwardly rectifying potassium channel KCNH2 (Homo sapiens) (UniProt Q12809). Description: qHTS Assay for Small Molecule Inhibitors of the Human hERG Channel Activity (AID 588834).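 Further: top concentration of the series differs between compounds; on the % scale 0 is the no-effect control and ±100 the full control effect; lower thallium flux fluorescence means stronger hERG block; nearly all actives have a fitted effect of over 50% in size.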 Conditions: U2OS BacMam hERG, FluxOR thallium flux fluorescence; series mostly up to 46.1 µM. In short, it runs like this:
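U2OS cells transduced with hERG via BacMam (MOI ~100), plated 2000/well, loaded with FluxOR thallium dye, compound ~10 min, then stimulation buffer; fluorescence decrease read kinetically; AC50 from Hill fits.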

In experiment [2] the target is Luciferin 4-monooxygenase (Photinus pyralis) (UniProt P08659). Description: Biochemical firefly luciferase enzyme assay for NPC (AID 624030). Further: nearly all actives have a fitted effect of over 70% in size. Further: potency means the concentration at half of the fitted maximal effect. Conditions: purified P. pyralis luciferase, luminescence, 5 min; series mostly up to 58.6 µM. In short, it runs like this:
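Counter-screen for direct inhibition of the luciferase enzyme by approved-drug library compounds, run at 10 nM enzyme in 50 mM Tris acetate (final). Luminescence was read within 5 min of enzyme-buffer addition and normalized to PTC124 versus DMSO (0%).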

Experiment [3] in a line: S16 Schwann cell viability assay (CellTiter-Glo assay) (AID 624031).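 Further: cellular ATP luminescence as a viability measure; plate controls were DMSO-treated cells for no effect and cell-free wells for full effect; nearly all actives have a fitted effect of over 70% in size.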 To be noted: S16 rat Schwann cells viability, 24 h; series mostly up to 57.5 µM. In short, it runs like this:
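CellTiter-Glo ATP luminescence counter-screen in untransfected S16 rat Schwann cells, 24h compound exposure at 37 degree Celsius after overnight seeding (500-750 cells/well); response scaled between cell-free wells and DMSO (0% activity), curves classed by r2 and magnitude.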

Experiment [4] is described as follows: S16 Schwann cell PMP22 intronic element firefly luciferase assay (AID 624032). Further: nearly all actives have a fitted effect of over 30% in size. Further: potency means the concentration at half of the fitted maximal effect. To be noted: S16 rat Schwann cells, PMP22 element FLuc, 24 h; series mostly up to 57.5 µM. In short, it runs like this: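 Rat S16 Schwann cells stably carrying a PMP22 intronic element-driven Fluc reporter were seeded overnight, then exposed to compounds for 24 h at 37 °C. Luminescence was normalized to PTC124 (positive control) and DMSO (0% activity).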

Experiment [5] in a line: S16 Schwann cell PMP22 intronic element beta-lactamase assay (AID 624044; calls by dose curve;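 further: 0% = DMSO and -100% = potassium clavulanate positive control; nearly all actives have a fitted effect of over 15% in size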). To be noted: S16 rat Schwann cells, PMP22 element beta-lactamase FRET, 24 h; ratio activity, negative = inhibition: at 38.3 µM (top of the series) unless noted. In short, it runs like this:
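Rat S16 Schwann cells with beta-Lac driven by a PMP22 intronic element, compound-treated 24 h at 37 °C. LiveBLAzer FRET B/G read: 460 nm normalized to potassium clavulanate vs DMSO; 535 nm FRET as viability; concentration-effect curves classified.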

Sequence of Luciferin 4-monooxygenase (Photinus pyralis) (P08659 whole entry, looked up): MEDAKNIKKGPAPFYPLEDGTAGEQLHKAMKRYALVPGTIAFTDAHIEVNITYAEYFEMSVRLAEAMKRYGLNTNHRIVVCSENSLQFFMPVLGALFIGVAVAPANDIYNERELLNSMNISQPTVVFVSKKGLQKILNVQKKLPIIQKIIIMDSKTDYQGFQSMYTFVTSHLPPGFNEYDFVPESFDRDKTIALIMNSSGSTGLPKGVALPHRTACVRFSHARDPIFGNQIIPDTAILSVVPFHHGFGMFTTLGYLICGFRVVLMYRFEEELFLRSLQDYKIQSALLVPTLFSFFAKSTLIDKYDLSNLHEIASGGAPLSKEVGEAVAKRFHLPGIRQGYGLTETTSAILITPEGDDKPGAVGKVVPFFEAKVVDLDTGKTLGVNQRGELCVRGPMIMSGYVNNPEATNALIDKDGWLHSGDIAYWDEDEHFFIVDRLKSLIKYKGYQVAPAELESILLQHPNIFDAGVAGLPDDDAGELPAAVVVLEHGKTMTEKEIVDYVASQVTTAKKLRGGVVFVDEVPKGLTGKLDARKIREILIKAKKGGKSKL
Sequence of Voltage-gated inwardly rectifying potassium channel KCNH2 (Homo sapiens) (Q12809 whole entry, looked up): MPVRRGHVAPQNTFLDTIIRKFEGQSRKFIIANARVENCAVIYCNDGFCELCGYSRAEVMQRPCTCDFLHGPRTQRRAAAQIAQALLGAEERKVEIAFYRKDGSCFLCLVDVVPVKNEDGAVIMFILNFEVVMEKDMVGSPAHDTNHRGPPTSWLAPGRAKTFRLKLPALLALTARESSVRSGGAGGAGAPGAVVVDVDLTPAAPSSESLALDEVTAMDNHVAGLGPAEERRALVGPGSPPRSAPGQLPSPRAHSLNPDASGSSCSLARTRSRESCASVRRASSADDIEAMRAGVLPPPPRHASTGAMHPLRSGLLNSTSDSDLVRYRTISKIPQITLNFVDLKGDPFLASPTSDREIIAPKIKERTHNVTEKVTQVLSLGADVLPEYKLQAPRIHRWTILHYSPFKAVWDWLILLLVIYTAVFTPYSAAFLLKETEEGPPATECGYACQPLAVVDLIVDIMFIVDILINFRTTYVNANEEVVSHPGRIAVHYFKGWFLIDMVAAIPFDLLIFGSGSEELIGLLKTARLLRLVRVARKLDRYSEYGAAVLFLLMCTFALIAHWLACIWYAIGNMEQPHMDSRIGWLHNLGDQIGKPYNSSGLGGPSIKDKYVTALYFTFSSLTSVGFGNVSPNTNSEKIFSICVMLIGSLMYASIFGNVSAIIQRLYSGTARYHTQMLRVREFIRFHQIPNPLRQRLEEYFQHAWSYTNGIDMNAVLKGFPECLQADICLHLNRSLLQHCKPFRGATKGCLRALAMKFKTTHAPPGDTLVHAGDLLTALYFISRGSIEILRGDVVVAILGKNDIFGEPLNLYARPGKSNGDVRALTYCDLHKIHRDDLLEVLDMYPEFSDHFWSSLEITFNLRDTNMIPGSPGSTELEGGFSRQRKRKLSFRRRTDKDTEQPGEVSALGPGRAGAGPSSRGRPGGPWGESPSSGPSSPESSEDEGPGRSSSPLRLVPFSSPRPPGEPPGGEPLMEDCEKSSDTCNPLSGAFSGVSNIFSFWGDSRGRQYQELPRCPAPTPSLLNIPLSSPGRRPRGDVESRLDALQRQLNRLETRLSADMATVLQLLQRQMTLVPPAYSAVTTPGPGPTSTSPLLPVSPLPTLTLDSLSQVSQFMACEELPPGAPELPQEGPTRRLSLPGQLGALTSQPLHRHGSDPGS

Consider `Cc1cccc(C)c1NC(=O)NC1=CCCN1C`, for which the Potency entry in experiment [1], in experiment [2], in experiment [3] and in experiment [4] was “inactive” in each case. The ratio activity, negative = inhibition in experiment [5] is 3.11%.

As for `O=C(O)C1=C(CSc2nnnn2CS(=O)(=O)O)CS[C@@H]2[C@H](NC(=O)[C@H](O)c3ccccc3)C(=O)N12`, the Potency result in experiment [1], in experiment [2], in experiment [3] and in experiment [4] was “inactive” in each case.

For the compound `Nc1nc(=O)n([C@@H]2CS[C@H](CO)O2)cc1F`, the Potency result in experiment [1], in experiment [2], in experiment [3] and in experiment [4] was “inactive” each time.

Turning to `COC1=C(OC)C(=O)C(C/C=C(\C)CC/C=C(\C)CC/C=C(\C)CC/C=C(\C)CC/C=C(\C)CC/C=C(\C)CC/C=C(\C)CC/C=C(\C)CC/C=C(\C)CCC=C(C)C)=C(C)C1=O`, the Potency entry in experiment [1], in experiment [2] and in experiment [3] was “inactive” throughout. Besides, the Potency in experiment [4] is 0.642 µM (active).

Regarding `N[C@H](CC(=O)O)C(=O)O`, the Potency result in experiment [1], in experiment [2], in experiment [3] and in experiment [4] was “inactive” each time.

With `C/C(=C\C(=O)OCCCCCCCCC(=O)O)C[C@@H]1OC[C@H](C[C@@H]2O[C@H]2[C@@H](C)[C@H](C)O)[C@@H](O)[C@H]1O`, the Potency entry in experiment [1], in experiment [2], in experiment [3] and in experiment [4] was “inactive” throughout. Moreover, the ratio activity, negative = inhibition in experiment [5] is 0.0634%.

As for `Cc1cc(C(=O)NCCc2ccc(S(=O)(=O)NC(=O)NN3CCCCCC3)cc2)no1`, the Potency entry in experiment [1], in experiment [2], in experiment [3] and in experiment [4] was “inactive” throughout.

Take `O=C1c2ccccc2C(=O)C1c1ccc(F)cc1`: the Potency entry in experiment [1], in experiment [2], in experiment [3] and in experiment [4] was “inactive” each time. Besides, the ratio activity, negative = inhibition in experiment [5] was 2.55%.

In the case of `O=C(O)CCCC/C=C(\c1ccccc1)c1cccnc1`, the Potency result in experiment [1], in experiment [2], in experiment [3] and in experiment [4] was “inactive” throughout. Further, the ratio activity, negative = inhibition in experiment [5] is -4.66%.

As to `Cc1cc(-c2ccc(N=Nc3ccc4c(S(=O)(=O)O)cc(S(=O)(=O)O)c(N)c4c3O)c(C)c2)ccc1N=Nc1ccc2c(S(=O)(=O)O)cc(S(=O)(=O)O)c(N)c2c1O`, the Potency entry in experiment [1] and in experiment [3] was “inactive” in each case. The Potency in experiment [2] was 28.7 µM (active) and 14.4 µM (active); in experiment [4], 8.09 µM (active).

Regarding `O=C(NCCNCC(O)COc1ccc(O)cc1)N1CCOCC1` (configuration not stated), the Potency entry in experiment [1], in experiment [2], in experiment [3] and in experiment [4] was “inactive” each time. For the same compound, in experiment [5], the ratio activity, negative = inhibition is 1.92%.

As for `O=C(O)COc1ccccc1/C=N/NC(=O)c1ccncc1`, the Potency result in experiment [1], in experiment [2], in experiment [3] and in experiment [4] was “inactive” throughout.

With `CCOC(=O)c1c[nH]c2cc(OCC(C)C)c(OCC(C)C)cc2c1=O`, the Potency entry in experiment [1], in experiment [2], in experiment [3] and in experiment [4] was “inactive” throughout.

As to `O=C(O)COc1ccc(CCNS(=O)(=O)c2ccccc2)s1`, the Potency entry in experiment [1], in experiment [2], in experiment [3] and in experiment [4] was “inactive” throughout.

Consider `CC1=C(/C=C/C(C)=C/C=C/C(C)=C/C(=O)Oc2c(C)c(C)c3c(c2C)CC[C@@](C)(CCC[C@H](C)CCC[C@H](C)CCCC(C)C)O3)C(C)(C)CCC1`, for which the Potency entry in experiment [1], in experiment [2] and in experiment [3] was “inactive” in each case. For the same compound, the Potency in experiment [4] was 5.73 µM (active). In addition, the ratio activity, negative = inhibition in experiment [5] was -26.4%.

Take `CC(/C=C/C=C(\C)C(=O)O[C@@H]1O[C@H](CO[C@@H]2O[C@H](CO)[C@@H](O)[C@H](O)[C@H]2O)[C@@H](O)[C@H](O)[C@H]1O)=C\C=C\C=C(C)\C=C\C=C(/C)C(=O)O[C@@H]1O[C@H](CO[C@@H]2O[C@H](CO)[C@@H](O)[C@H](O)[C@H]2O)[C@@H](O)[C@H](O)[C@H]1O`: the Potency result in experiment [1], in experiment [2], in experiment [3] and in experiment [4] was “inactive” throughout. Further, the ratio activity, negative = inhibition in experiment [5] was 3.54%.

As for `O=C(O)CCC/C=C\C[C@@H]1[C@@H](/C=C/[C@@H](O)COc2cccc(Cl)c2)[C@H](O)C[C@@H]1O`, the Potency entry in experiment [1], in experiment [2], in experiment [3] and in experiment [4] was “inactive” each time.

Consider `CNC(=O)C[C@@H](N)C(=O)N[C@@H](C(=O)N[C@@H]1C(=O)N2[C@@H]1SC(C)(C)[C@@H]2C(=O)O)c1ccc(O)cc1`, for which the Potency entry in experiment [1], in experiment [2], in experiment [3] and in experiment [4] was “inactive” in each case. The ratio activity, negative = inhibition in experiment [5] is -2.79%.

In the case of `O=C(CCCN1CCN2CCCC2C1)c1ccc(F)cc1` (configuration not stated), the Potency entry in experiment [1], in experiment [2], in experiment [3] and in experiment [4] was “inactive” each time. Moreover, the ratio activity, negative = inhibition in experiment [5] is -6.15%.

`NC(=O)[C@H]1O[C@@H](O)[C@H](O)[C@@H](O)[C@@H]1O`: the Potency entry in experiment [1], in experiment [2], in experiment [3] and in experiment [4] was “inactive” in each case.

`CC1(O)CCC(C(C)(C)O)CC1` (configuration not stated): the Potency result in experiment [1], in experiment [2], in experiment [3] and in experiment [4] was “inactive” each time.

In the case of `[O]=[Bi][O]C(=O)[O][Bi]=[O]`, the Potency entry in experiment [1], in experiment [2], in experiment [3] and in experiment [4] was “inactive” each time. In addition, the ratio activity, negative = inhibition in experiment [5] is -4.42%.

For the compound `CCCCC[C@H](O)/C=C/[C@@H]1[C@H]2C/C(=C/CCCC(=O)O)O[C@H]2C[C@H]1O`, the Potency result in experiment [1], in experiment [2], in experiment [3] and in experiment [4] was “inactive” in each case.

For `Oc1cc(O)cc(O)c1`, the Potency result in experiment [1], in experiment [2], in experiment [3] and in experiment [4] was “inactive” each time. Further, the ratio activity, negative = inhibition in experiment [5] is 10.4%.

With `CCCCC/C=C\C/C=C\C/C=C\CCCCC(=O)O`, the Potency entry in experiment [1], in experiment [2], in experiment [3] and in experiment [4] was “inactive” in each case. Further, in experiment [5], the ratio activity, negative = inhibition is -14.4%.
